# Source: ChEMBL document CHEMBL1157539, “Thousands of chemical starting points for antimalarial lead identification” (Nature, 2010)
# Tested on: HepG2
# Assay: GSK_TCMDC: Percent inhibition of human HepG2 cell line. Test compounds present at 10uM.
# Assay type: functional
row,Structure (SMILES),Inhibition
1,COC(=O)C1=CNC=C(C(=O)OC)C1c1ccc(Cl)c([N+](=O)[O-])c1,0%
2,CC(C)OC(=O)c1cccnc1SCC(=O)Nc1ccc(C(F)(F)F)cc1Cl,3%
3,O=C(NC1CCN(c2ccc(F)cc2[N+](=O)[O-])CC1)c1cccs1,0%
